# Source: PubChem (several laboratories)
# An excerpt weighted towards active compounds, which were near 2.9% of everything screened.
# B2AR ag – activates human beta-2 adrenergic receptor causing internalization | AID 504454 | Am2.2-beta2AR cells, FAP receptor internalization, flow cytometry | response, % (concentration not given with the values) | 340,000 compounds, 0.43% hits;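 active = response above a set limit, near 3 SD of response in nonfluorescent compounds, cut at about 42% in these data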
# NadD block – NadD (S. aureus) enzyme inhibition. purified NadD enzyme, colorimetric absorbance read-out. AID 602399. 360,000 compounds, 0.78% hits. inhibition, % at 20 µM; in the data active = inhibition above about 26%
# PP1 counter – counter-screen for PP5 inhibitors: inhibitors of human PP1-alpha | inhibition, % at 6.7 µM | purified PP1alpha, OMFP fluorescence | 320,000 compounds, 0.9% hits | AID 2235;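 active = inhibition above the mean inhibition of all tested compounds plus 3 SD, computed separately for each screening campaign, cut at about 15% in these data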
# Granule exo inh – blocks lytic granule exocytosis. TALL-104 LAMP-1 surface exposure, flow cytometry; cells stimulated with thapsigargin and PMA. inhibition, % at 10 µM. 360,000 compounds, 0.66% hits;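 active = inhibition above about 55%, limit read from the data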
# GRK2 aptamer HTS – human GRK2 inhibition via aptamer displacement | bead flow cytometry, FAM-aptamer displacement from GRK2 | 330,000 compounds, 0.59% hits | P25098 | AID 488847 | inhibition of aptamer binding, % at 10 µM;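 active = inhibition of aptamer binding above 40%, roughly 3 SD of noise, on plates passing a quality check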;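 note: median bead fluorescence of bound FAM aptamer so fluorescent compounds give negative values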
# Target sequence (P25098 whole entry, looked up): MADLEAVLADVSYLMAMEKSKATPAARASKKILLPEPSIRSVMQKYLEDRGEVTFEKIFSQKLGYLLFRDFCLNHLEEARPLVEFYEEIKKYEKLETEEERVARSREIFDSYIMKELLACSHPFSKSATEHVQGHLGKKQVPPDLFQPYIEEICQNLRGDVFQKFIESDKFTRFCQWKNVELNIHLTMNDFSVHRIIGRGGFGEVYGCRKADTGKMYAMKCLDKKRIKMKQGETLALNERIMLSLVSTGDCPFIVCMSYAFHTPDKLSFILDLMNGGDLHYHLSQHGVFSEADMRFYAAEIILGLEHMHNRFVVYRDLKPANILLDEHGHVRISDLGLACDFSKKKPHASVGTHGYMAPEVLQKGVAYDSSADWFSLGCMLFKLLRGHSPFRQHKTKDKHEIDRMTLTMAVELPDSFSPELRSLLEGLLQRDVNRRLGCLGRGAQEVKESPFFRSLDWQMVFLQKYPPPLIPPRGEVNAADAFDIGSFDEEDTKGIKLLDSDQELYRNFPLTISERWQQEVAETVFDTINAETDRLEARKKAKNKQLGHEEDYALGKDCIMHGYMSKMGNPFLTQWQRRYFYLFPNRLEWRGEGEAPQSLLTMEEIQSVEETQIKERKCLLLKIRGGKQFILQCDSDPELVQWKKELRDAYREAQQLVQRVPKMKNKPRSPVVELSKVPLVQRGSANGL
# Granule exo CP1 – lytic granule exocytosis inhibition. shares compounds with Granule exo inh. TALL-104 cells, LAMP-1 externalization, flow cytometry; stimulated with PMA plus thapsigargin. inhibition, % at 10 µM. 1,500 compounds, 11% hits; in the data active = inhibition above about 60%;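 note: 0% = stimulated vehicle wells and 100% = unstimulated wells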
# Numbers without * were called inactive; . = not tested or not shown.
SMILES,B2AR ag,NadD block,PP1 counter,Granule exo inh,GRK2 aptamer HTS,Granule exo CP1
C[C@@H]1CC2OC(=O)[C@@]3(C)C(=O)CC[C@@](C)(C23)[C@@]1(O)CCc1ccoc1 (some centres undefined),2,-4,1,-1,0,.
CCN(CC)C(=O)[C@H]1CC(CC(=O)NCCCOC)C(=O)N2CCc3c([nH]c4ccccc34)[C@]12C (some centres undefined),-5,-2,.,-2,9,.
CCOC(=O)C1(CCOc2ccccc2)CCN(Cc2cc(OC)c(O)c(OC)c2)CC1,5,1,-1,77*,0,10
Cc1nn(-c2ccc(F)cc2)c(Cl)c1/C=N/NC(=O)c1cccs1,-18,-4,1,-2,5,.
COc1cc(C)ccc1OCc1cc(C(=O)N2CCC(c3ccc(F)cc3)C2)no1 (centres undefined),2,6,-5,77*,2,-3
COc1ccccc1C(=O)Nc1cccc2cccnc12,4,-5,1,56*,1,-14
CC(NC(=O)C1CCN(S(=O)(=O)c2ccc(Br)s2)CC1)c1ccccc1 (centres undefined),-4,-10,0,66*,0,-11
CCN(Cc1ccccc1)S(=O)(=O)c1ccc(C(=O)N(CCCN(C)C)c2nc3cc4c(cc3s2)OCO4)cc1,21,5,9,66*,0,55
CC(C)Cc1ccc(C(=O)NCCOc2ccccc2)o1,0,0,2,5,1,.
O=C1Nc2ccccc2-n2nnnc2C1N1CCN(CCN2CCOCC2)CC1 (centres undefined),.,.,.,-1,.,.
O=C(NCC1CCCO1)C(=O)N/N=C\c1ccc2c(c1)OCO2 (centres undefined),2,-2,.,0,0,.
COc1cccc(N2CCc3c(C)nc4ccc(Cl)cc4c32)c1,8,-6,.,82*,0,-7
C#CCOCCOCCOCCNc1nc(N2CCOCC2)nc(N2CCN(C(=O)CCCCCCCCCCNC(=O)[C@H](CO)n3cc(CCCCCN)nn3)CC2)n1,9,1,4,-2,0,.
Cn1nc(-c2ccccc2)cc1NS(=O)(=O)c1ccc(C#N)cc1,-6,5,2,10,2,.
COc1ccccc1NC(=O)CNC(c1ccccc1)c1ccccc1,-23,1,2,77*,1,-12
CC1(C)CC2CC(C)(CN2C(=O)NC(=O)c2ccccc2)C1 (centres undefined),-5,1,3,66*,3,-5
COc1cccc(OC)c1OCCCN1CCC(Cc2ccccc2)CC1,-4,-7,8,68*,2,-12
O=C(NC1CCCCC1)C(c1cccnc1)N(C(=O)c1csnn1)c1ccccc1 (centres undefined),-1,-3,-3,-3,0,.
COc1ccc(-n2nnnc2S(=O)(=O)CC(=O)N2CCCCC2)cc1,15,-3,1,60*,0,8
NC(=O)c1ccc(NC(=O)c2ccc3c(c2)CCN3S(=O)(=O)c2ccccc2)cc1,13,-5,0,72*,0,-1
CCOc1ccc(NC(=O)CSc2nc3c([nH]c4ccccc43)c(=O)n2C)cc1,-9,-2,-3,-2,1,.
O=C(O)c1ccc(-c2noc(-c3ccccc3F)n2)cc1,1,-5,0,97*,.,-12
CCCCN(CC)C(=O)CSc1nc2n[nH]c(C)c2c(=N)n1-c1cccc(C)c1,-7,-10,7,62*,0,-10
CCCn1c(C)cc(-c2csc(N)n2)c1C,-2,30,7,2,9,.
CNc1ccc(Br)cc(C(=O)/C=C/c2cccc(OC)c2OC)c1=O,14,20,9,0,3,.
SMILES,B2AR ag,NadD block,PP1 counter,Granule exo inh,GRK2 aptamer HTS,Granule exo CP1
CCCS(=O)(=O)NC(=O)C1(C)CCN(C(=O)COc2ccc(Cl)cc2Cl)C1 (centres undefined),.,-4,.,61*,.,-3
CCC(C(=O)NCCc1ccc(C)cc1)n1nc(C)c2c(C)n(-c3ccccc3)nc2c1=O (centres undefined),-8,6,2,86*,15,-4
COc1ccc2nc(C)cc(N3CCN(c4ccccc4)CC3)c2c1,6,-7,7,65*,0,-2
CCCCN(C(=O)c1ccc(N(C)S(=O)(=O)c2ccc(C)cc2)cc1)c1c(N)n(CC(C)C)c(=O)[nH]c1=O,-7,10,.,14,.,.
COc1ccc(N(CC(=O)NCc2ccccc2OC)S(=O)(=O)c2ccccc2)cc1,7,-7,-1,75*,0,-14
O=C(N/N=C/c1cccnc1)/C(=C\c1cccs1)NC(=O)c1ccccc1,1,-3,-5,-1,1,.
CCN1CCN(CCNC(=O)c2ccc(/C=C3/Sc4ccccc4N(Cc4cccc(Cl)c4)C3=O)cc2)CC1,38,-1,4,79*,0,55
O=C(CN1CCN(C(c2ccccc2)c2ccccc2)CC1)N1CCN(c2ccccc2)CC1,19,0,2,71*,0,-1
Cc1nc(C(=O)NCc2ccccc2)sc1C1(C)CC(c2cccc([N+](=O)[O-])c2)=NO1 (centres undefined),-10,-13,0,59*,2,-5
Oc1ccccc1C1CC(c2cccs2)=NC(c2cccc(Br)c2)N1 (centres undefined),9,10,-4,69*,4,-15
CCOC(=O)C1=CCC(c2cccn2C(=O)OC(C)(C)C)N(S(=O)(=O)c2ccc(C)cc2)C1 (centres undefined),.,-5,.,-3,.,.
COc1cccc(-c2nc(NC3CCCC3)c3ccccc3n2)c1O,27,17,7,78*,0,0
COc1cccc(-c2nc(NCc3ccccc3)c3ccccc3n2)c1O,5,11,-5,64*,0,14
CCc1noc(C)c1C(=O)OCC(=O)N(CC)c1c(N)n(Cc2ccccc2)c(=O)[nH]c1=O,-3,-1,-6,-5,1,.
N=c1n(Cc2ccccc2)c2ccccc2n1Cc1ccccc1,21,-1,2,0,0,.
O=C(CC1C(=O)N(c2ccc(Cl)cc2)C(=S)N1CCc1ccncc1)Nc1ccc(F)cc1 (centres undefined),-6,9,5,0,8,.
Cc1c(C(=O)OCC(=O)Nc2cccc(S(N)(=O)=O)c2)oc2c1ccc1ccccc12,-3,12,1,88*,2,93*
CCOc1ccc2[nH]c3c(N4CCN(c5ccccn5)CC4)ncnc3c2c1,5,-7,-6,88*,0,10
COc1cccc(OC)c1OCCN1CCN(C(c2ccccc2)c2ccccc2)CC1,4,-5,0,62*,0,-10
COc1ccc(CNC(=O)C(c2ccc(C)o2)N(Cc2cccs2)C(=O)Cc2cccs2)cc1 (centres undefined),9,3,10,77*,7,8
Cc1cc(C(=O)N/N=C/c2cc([N+](=O)[O-])ccc2O)c2ccccc2n1,2,4,1,-4,2,.
O=C(CSc1ncnc2sc3c(c12)CCCCC3)NCc1ccco1,3,-2,0,2,1,.
